Active and inactive are the calls of the source. Unless noted, the rule behind the calls is not given here.
Tests used:
[1] = tested on: Wnt5a (protein binding on small-molecule microarray); assay: small molecules binding Wnt5a protein – biophysical, small-molecule microarray, 635/667 nm fluorescence, primary screen (AID 1142); conditions: 635 nm fluorescence, higher = more signal;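 note: fluorescence read at 667 nm with signal to noise per printed feature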
[2] = ATP-based viability of Huh7 replicon cells – cell-based, CellTiter-Glo luminescence, basal, 48 h, cytotoxicity control for HCV replication inhibitor project, primary screen (AID 1143); conditions: higher = more signal, called active from +8 up or from −8 down;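 note: Huh7 hepatoma cells carrying a hepatitis C replication reporter with no stimulus; test concentration not given here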
[3] = Pseudomonas biofilm growth suppression – PAO1 strain, BacTiter-Glo luminescence, LB-PBS, primary screen (AID 1144); conditions: P. aeruginosa PAO1 biofilm, 12 h, higher = more signal
[4] = basal CRE-LacZ reporter activity in PC12 – cell-based, unstimulated, primary screen (AID 1145); conditions: no forskolin, luminescence, 4.5 h, higher = more signal, called active from +8 up or from −8 down
[5] = forskolin-driven CRE-LacZ activity in PC12 – cell-based, CRE-LacZ reporter, forskolin-stimulated, primary screen (AID 1146); conditions: luminescence, 4.5 h, higher = more signal, called active from +8 up or from −8 down;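 note: PC12 cells with 6xCRE LacZ reporter stimulated by forskolin 10 µM; beta-galactosidase reporter signal reflecting CREB driven transcription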
[6] = molecular target: Streptavidin (Streptomyces avidinii) (UniProt P22629); assay: compounds binding control protein streptavidin – biophysical, small-molecule microarray, 635/667 nm fluorescence, artefact control for SMM compound annotation, primary screen (AID 1147); conditions: higher = more signal;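 note: signal reflects streptavidin binding to arrayed compounds as a control protein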
Streptavidin (Streptomyces avidinii), sequence (P22629 whole entry, looked up): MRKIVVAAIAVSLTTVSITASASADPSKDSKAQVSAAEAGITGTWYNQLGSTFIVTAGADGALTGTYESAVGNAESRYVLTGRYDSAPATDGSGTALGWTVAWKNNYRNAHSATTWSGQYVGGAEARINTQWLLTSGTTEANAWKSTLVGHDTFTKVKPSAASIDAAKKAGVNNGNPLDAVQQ

[7] = probe aInhba binding on compound microarray – biochemical, small-molecule microarray, 635/667 nm fluorescence, primary screen (AID 1148); conditions: higher = more signal;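 note: score merges 667nm spot fluorescence with signal-to-noise for antibody binding to printed compounds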
Torsin-1A (Homo sapiens) [8] = molecular target: Torsin-1A (Homo sapiens) (UniProt O14656); assay: TOR1A wild-type binding on microarray – cell lysate, small-molecule microarray, lysate, 635/667 nm, primary screen (AID 1149); conditions: COS7 hTOR1A-WT lysate, 635 nm fluorescence, higher = more signal
Torsin-1A (Homo sapiens), sequence (O14656 whole entry, looked up): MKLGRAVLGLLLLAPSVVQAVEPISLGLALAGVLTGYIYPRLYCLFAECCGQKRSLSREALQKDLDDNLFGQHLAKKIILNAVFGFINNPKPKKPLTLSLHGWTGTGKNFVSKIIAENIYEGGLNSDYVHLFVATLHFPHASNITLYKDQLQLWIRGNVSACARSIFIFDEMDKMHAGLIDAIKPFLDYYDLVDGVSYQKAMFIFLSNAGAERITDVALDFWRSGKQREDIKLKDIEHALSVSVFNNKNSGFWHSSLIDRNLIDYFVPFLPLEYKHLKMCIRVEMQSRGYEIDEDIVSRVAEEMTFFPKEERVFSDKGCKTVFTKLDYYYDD

Torsin-1A (Homo sapiens) [9] = molecular target: Torsin-1A (Homo sapiens) (UniProt O14656); assay: torsin A mutant lysate binding on microarrays – cell lysate, small-molecule microarray, COS7 lysate, 635/667 nm fluorescence, primary screen (AID 1150); conditions: COS7 hTOR1A mutant lysate, 635 nm fluorescence, higher = more signal;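 note: score pools 667 nm emission and signal to noise measuring lysate protein binding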
[10] = tested on: Sonic hedgehog protein (Shh); assay: Sonic hedgehog microarray binding compounds – biochemical, small-molecule microarray, 635/667 nm fluorescence, primary screen (AID 1151); conditions: 635 nm fluorescence, higher = more signal;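 note: Shh protein binding to compounds spotted on small-molecule microarray slides; score combines spot fluorescence intensity with signal-to-noise across triplicate slides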

Compound | composite z-score [1] | z-score [2] | z-score [3] | z-score [4] | z-score [5] | composite z-score [6] | composite z-score [7] | composite z-score (Torsin-1A (Homo sapiens) [8]) | composite z-score (Torsin-1A (Homo sapiens) [9]) | composite z-score [10]
O=C1N(CCS(=O)(=O)c2ccccc2)c2ccccc2C[C@@]12COC(c1ccc(OCCCO)cc1)=N2 | 0.576 | -1.46 (inactive) | 0.261 (inactive) | 0.218 (inactive) | -0.151 (inactive) | 0.906 | 0.362 | 0.784 | 0.967 | 0.534
Cc1ccc([C@H]2C(C(=O)O)=C[C@@H](C)N2S(=O)(=O)c2ccc(C)cc2)cc1 | -0.144 | -0.501 (inactive) | 0.759 (inactive) | -0.126 (inactive) | 1.32 (inactive) | 0.642 | -0.0509 | -0.948 | -0.465 | -0.945
COC(=O)C(CC#Cc1ccc2c(c1)[C@]1(C(=O)N2)[C@H](c2ccc(OCCO)cc2)N2[C@H](c3ccccc3)[C@H](c3ccccc3)OC(=O)[C@H]2[C@@H]1C(=O)NC[C@H](O)c1ccccc1)C(=O)OC | 0.593 | -1.17 (inactive) | -0.923 (inactive) | 0.0384 (inactive) | -0.926 (inactive) | 0.472 | 0.0442 | 0.413 | 0.532 | 1.4
CO[C@H]1O[C@H](CO)[C@@H](OC(=O)Nc2ccc(Oc3ccccc3)cc2)[C@H](OC(=O)Nc2ccccc2)[C@H]1OC(=O)Nc1ccccc1 | 1.07 | -5.1 (inactive) | -2.24 (inactive) | 0.512 (inactive) | -1.64 (inactive) | 0.693 | 0.167 | 0.546 | 0.76 | 1.86
C=CC(=C)C1=CCO[C@@H]1[C@H]1CCCN1S(=O)(=O)c1ccccc1[N+](=O)[O-] | 0.224 | -0.169 (inactive) | -0.484 (inactive) | 0.124 (inactive) | 0.619 (inactive) | 0.909 | -0.0221 | 0.343 | 0.136 | 1.84
CCOC(=O)C[C@H]1[C@H](OC(=O)c2ccc(-c3ccccc3)cc2)[C@@H](NC(=O)Cc2ccc(OC)cc2)c2cc(OCCCO)ccc2N1C(=O)c1ccc2ccccc2n1 | 0.163 | 0.429 (inactive) | 0.26 (inactive) | -0.0529 (inactive) | -0.489 (inactive) | 0.8 | -0.0468 | 0.33 | -0.0342 | -0.525
COC(=O)c1ccc(C(O)C2C=CC3C(=O)N(C)C(=O)C3N2NC(=O)OC(C)(C)C)o1 (stereo not given) | 0.565 | 0.534 (inactive) | 0.212 (inactive) | 1 (inactive) | 0.323 (inactive) | 0.367 | -0.128 | 0.649 | 1.5 | 0.112
CC(C)(C)OC(=O)CC[C@@]1(C(=O)NCCN2CCOCC2)N=C(c2ccc(OCCCO)cc2)O[C@@H]1c1ccccc1 | 0.739 | 0.256 (inactive) | 0.174 (inactive) | -1.33 (inactive) | -0.998 (inactive) | 1.12 | 0.248 | 0.388 | -0.522 | 0.306
C=CCC(OC(C)=O)[C@@H]1[C@@H](N(Cc2cccc3ccccc23)C(=O)c2cccc3ccccc23)c2cc(OCCCO)ccc2N1C(=O)c1ccc2ccccc2n1 (stereo not given in full) | -0.0721 | -1.66 (inactive) | 0.603 (inactive) | 0.265 (inactive) | 0.446 (inactive) | 0.193 | -0.0791 | -0.309 | -0.297 | 0.832
COCCOC(=O)N1C(=O)[C@@]2(c3cc(C#CCNC(N)=O)ccc31)[C@H](c1ccc(O)cc1)N1[C@H](c3ccccc3)[C@H](c3ccccc3)OC(=O)[C@H]1[C@@H]2C(=O)Nc1nc2ccccc2s1 | 0.327 | -2.61 (inactive) | -2.43 (inactive) | -0.463 (inactive) | -1.5 (inactive) | 0.454 | -0.102 | 0.518 | 0.587 | 1.34
C=CCNC(=O)[C@@H]1[C@H]2C(=O)O[C@H](c3ccccc3)[C@H](c3ccccc3)N2[C@H](c2ccc(OCCO)cc2)[C@@]12C(=O)Nc1ccccc12 | 0.358 | -4.32 (inactive) | -2.23 (inactive) | -0.905 (inactive) | -1.87 (inactive) | 0.226 | -0.102 | 0.355 | 0.209 | 1.61
C=C[C@H](C)[C@@H](O)c1ccc(O)c2ccccc12 | -0.302 | -0.276 (inactive) | -0.501 (inactive) | -0.869 (inactive) | 1.63 (inactive) | -0.785 | -0.0471 | -0.378 | -0.0127 | 1.38
CCCC[C@H]1OB(O)C[C@H]2C1=C(C)C[C@H]1C(=O)N(Cc3ccccc3)C(=O)[C@H]12 | 0.34 | 0.342 (inactive) | 0.464 (inactive) | -0.23 (inactive) | -0.155 (inactive) | -0.0276 | -0.122 | 0.358 | 0.528 | 1.01
CC(C)C(=C=CC[C@@H](O)c1ccccc1OCCO)C[C@@H](O)c1ccccn1 | -0.0212 | -1.3 (inactive) | 0.497 (inactive) | 1.19 (inactive) | -0.3 (inactive) | -0.0132 | 0.0275 | 0.276 | -0.303 | 1.14
